# The list is not random: actives were taken first. Their share in the collection is about 3.6%.
# KAT2A inh: blocks human GCN5L2 histone acetyltransferase; Q92830; GCN5L2 HAT assay, ThioGlo1 CoA-SH fluorescence; Potency, µM (titrated, usually from 58.9 µM), inactives show at the top dose activity change, negative = inhibition, usual class: inhibitors; 0.21% of 390,000 active; AID 504327; further: on the % scale 0 is the no-effect control and ±100 the full control effect
#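 ThioGlo1-coupled HAT assay: 20nM GCN5L2, 70uM acetyl-CoA, 75uM H3(1-25) peptide, pH 7.5. Fluorescence read at 340/540nm at start and after 20 min at room temperature.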
# Sfp PPTase inh: inhibitors of Bacillus subtilis Sfp phosphopantetheinyl transferase. Q9F4F7. Biochemical Sfp PPTase activity, qHTS. Potency, µM, for the others: largest response in the series, negative = inhibition, usual class: inhibitors. 3.5% of 310,000 active;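 further: the enzyme is Sfp with the accession as filed and its product quenches rhodamine fluorescence; 0% = enzyme reaction without inhibitor and -100% = no enzyme wells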
#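 After 15 min at room temperature with compound, 15 nM Sfp received 5 uM rhodamine-CoA plus 12.5 uM BHQ-2-ybbR (50 mM Hepes pH 7.6, 10 mM MgCl2). Rate came from the fluorescence difference over 30 min, ex 525/em 598 nm.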
# Epigenetic reg: derepresses silenced GFP reporter in murine cells; murine LDR cells, GFP reporter derepression, 30 h; Potency, µM (series often up to 53.9 µM), for the others: at the highest dose GFP activation, usual class: activators; 0.2% of 280,000 active; further: % of control where 0% means no effect; nearly all actives have a fitted effect of over 60% in size
#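 Murine LDR cells carrying a silenced, genomically integrated CMV-driven GFP reporter were exposed to compound for 30 hours at 37 C. After PBS washes, GFP-positive cells (20–120 um objects) were counted by laser-scanning microplate cytometry.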
# IMPase Li inh: IMPase inhibition in cells with lithium potentiation. 0.35% of 210,000 active. CHO-M1 cells, IP1 TR-FRET (IP-One), carbachol + lithium. Potency, µM (titrated, usually from 59.4 µM), for the others: at the highest dose activity, negative = IMPase inhibition, actives largely listed as inhibitors. AID 1457;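 further: IP1 builds up when IMPase is blocked and the TR-FRET signal falls; plate controls were basal vehicle for no effect and high inhibitor control for full effect; nearly all actives have a fitted effect of over 50% in size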
#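 Concentration–response in CHO-M1 cells, lithium-potentiated; 30 min at 37C. IP1 detected by competitive TR-FRET after 10 min lysis at RT. Hill-fitted AC50.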
# KDM4E inh: inhibitors of human JMJD2E histone demethylase. B2RXH2. JMJD2E catalytic domain, FDH-coupled NADH fluorescence (FDH is formaldehyde dehydrogenase). Potency, µM (series often up to 57.1 µM), for the others: top-dose activity change, negative = inhibition, hits mostly inhibitors. 1.6% of 230,000 active; active means well fitted inhibition curve with a large enough effect, not every such curve was filed as active; inconclusive means small, poorly fitted or top-dose-only effect, or another doubt; inactive means no such curve, though single readings can be large or run the other way;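 further: 0% = wells with enzyme and -100% = buffer wells without enzyme; nearly all actives have a fitted effect of over 50% in size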
# NPSR antag: neuropeptide S receptor (human) antagonism, cAMP | Q6W5P4 | CHO-NPSR cells, cAMP TR-FRET, antagonist mode | Potency, µM (titrated, usually from 38.3 µM), without a hit: at the top dose activity change, negative = inhibition, hits mostly inhibitors | 1% of 220,000 active | AID 1461; further: on the % scale 0 is the no-effect control and ±100 the full control effect; nearly all actives have a fitted effect of over 50% in size
# Target sequence (Q6W5P4 whole entry, looked up): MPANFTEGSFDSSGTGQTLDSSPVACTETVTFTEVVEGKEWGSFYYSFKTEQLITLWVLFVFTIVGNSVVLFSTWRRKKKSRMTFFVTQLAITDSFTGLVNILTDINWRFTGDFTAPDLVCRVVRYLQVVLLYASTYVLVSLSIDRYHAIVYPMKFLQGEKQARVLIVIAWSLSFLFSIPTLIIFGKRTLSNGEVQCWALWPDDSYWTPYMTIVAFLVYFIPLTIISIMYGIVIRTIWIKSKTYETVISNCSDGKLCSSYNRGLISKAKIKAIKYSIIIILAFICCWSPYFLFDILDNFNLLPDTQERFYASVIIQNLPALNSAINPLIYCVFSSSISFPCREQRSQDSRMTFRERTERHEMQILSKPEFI
# Numbers without * were called inactive; u = inconclusive; x = no result given; [ ] = dose if it differs, or a comment. Unless noted, the call rests on the fitted dose curve; in most records, active means well fitted curve in the direction sought with a large enough effect; inconclusive means small, poorly fitted or top-dose-only effect, or another doubt; inactive means no such curve, though single readings can be large; an effect the other way counts as inactive or inconclusive. Potency means the concentration at half of the fitted maximal effect.
SMILES,KAT2A inh,Sfp PPTase inh,Epigenetic reg,IMPase Li inh,KDM4E inh,NPSR antag
COC(CN1C(=O)C(O)=C(C(C)=O)C1c1ccccn1)OC (stereo unspecified),5%,79µM*,0%,7%[38.3 µM],u,-8%[46.1 µM]
CN(C(=O)CSc1nc2c(c(=O)[nH]1)CCCC2)c1ccccc1,-1%,x,0%,x,x,x
CCOC(=O)CCNC(=O)N1CCN(S(=O)(=O)c2ccc3c(ccn3C)c2)CC1,7%,x,-2%,x,x,x
COc1ccc(C2=Nn3c(nnc3-c3ccccc3OC)SC2)c(OC)c1,x,-21%,x,x,x,x
N#Cc1ccccc1NC(=S)NC(=O)c1cccs1,-10%,32µM*,x,x,x,x
CCN(CC)c1ccc(/C=C2\C(=O)N(c3nnc(C)c(=O)[nH]3)N=C2C)cc1,-17%,10µM*,u,x,u,u
COCCSc1ccccc1C(=O)N1CCOCC1,1%,79µM*,-2%,22%[38.3 µM],-3%,-17%[46.1 µM]
c1cnc2c(c1)ccc1cccnc12,6%,2.5µM*,1%,6%,25µM*,5%[46.1 µM]
Cc1ccc(NC(=S)/C(=C(\[O-])c2ccc(C)c([N+](=O)[O-])c2)[n+]2ccccc2)cc1C,u,4%,3%,-7%[38.3 µM],-2%,-16%[46.1 µM]
N#Cc1c(N)nc(SCC(=O)NCc2ccc3c(c2)OCO3)c(C#N)c1-c1cccs1,2%,-3%,0%,-1%[38.3 µM],u,0%[46.1 µM]
Cc1cccc(C)c1Nc1oc(-c2ccccc2)nc1-c1ccccc1F,x,-20%,-1%,9%,-5%,x
CC(C)(C)N1C(=O)[C@H]2[C@@H]3[C@H](O)C=CC(=O)[C@H]3CC[C@H]2C1=O,x,11%,2%[10.1 µM],x,x,x
CC1=C(/C=C/C(C)=C/C=C/C(C)=C/C=O)C(C)(C)CCC1,x,x,x,-2%,x,x
O=C(NC(Cc1ccccc1)C(=O)O)/C(=C\c1ccco1)NC(=O)c1ccc(Br)cc1 (stereo unspecified),-17%,-65%,-1%,-3%[38.3 µM],1%,-13%[46.1 µM]
Cc1c(CC(=O)NCc2ccccc2)c(=O)oc2c(C)c(O)ccc12,-10%,x,3%,x,x,x
COC(=O)c1ccc(/C=C/c2ccc3cccc(OC(C)=O)c3n2)cc1,0%,18µM*,-1%,17%,2%,-3%
CSc1nc(N)c2ncn([C@@H]3O[C@H](COP(=O)(O)OP(=O)(O)OP(=O)(O)O)[C@H](O)[C@H]3O)c2n1,x,x,0%,-10%,-11%,4%[46.1 µM]
COc1ccc(CCN(C)CCCOc2ccc(S(=O)(=O)c3[nH]c4ccccc4c3C(C)C)cc2)cc1OC,-20%,40µM*,2%,28%,25µM*,x
c1ccc(C(CCN2CC3CCC(CC3)C2)c2ccccc2)cc1,x,x,x,33%,x,x
Cc1cc(N)ccc1N1CCCC1,u,14µM*,-1%,45%[38.3 µM],-28%,-24%[46.1 µM]
O=C(O)CCSc1ncnc2nc[nH]c12,x,x,x,-7%,x,x
CC1Cc2ccccc2N1S(=O)(=O)c1nnc(NC(=O)c2ccccc2Br)s1 (stereo unspecified),-4%,x,19%,x,x,x
N#Cc1cc(Oc2cccc3cccnc23)c(-n2nnc3ccccc32)cc1C#N,-27%,50µM*,-1%,x,32µM*,u
COC(=O)c1ccccc1CSc1nsc(/C=C/N(C)C)c1C#N,-12%,16µM*,x,x,x,x
N#C/C(C(=O)Nc1ccc(Cl)cc1)=C(/S)Nc1ccccc1,7.9µM*,0.79µM*,x,x,x,x
CC1(C)CC(=O)c2sc(NC(=O)c3ccc4ncsc4c3)nc2C1,-4%,50µM*,-1%,13%[38.3 µM],-18%,-25%[46.1 µM]
COc1ccc(-n2c(-c3ccc(Cl)cc3)c[nH]c2=S)cc1,-13%,56µM*,x,x,x,x

# High-throughput results from PubChem.
